Laboratory results from PubChem BioAssay.
Several values for one entry are separate records, joined by “and”; a condition that tells them apart may be missing. Equal values may be shown once. A structure can be active in one record and inactive in another. Activity calls are given as the source filed them. Unless noted, the rule behind the calls is not given here.

Experiments:
[1] = drug combination growth inhibition, ovarian cancer – cell-based, oncology-focused library, rucaparib conditional, profiling panel (AID 1508598;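 active = normalized viability below 100% at a tested concentration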); details: patient-derived ovarian cancer cells, CellTiter-Glo viability, 144 h, stronger effect = lower value
[2] = galactose survival enhancers in mitochondrial complex I cybrids – cell-based, galactose medium, ATP luminescence, primary screen (AID 1645843;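 active = z-score of at least 1.8 in each of two replicates, scored against plate mean and spread of sample wells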;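 note: positive z means more ATP and so rescue of galactose-driven cybrid death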); details: complex I mutant cybrid cells, 72 h, stronger effect = higher value
[3] = tested on: Aerobactin synthetase IucA (Klebsiella pneumoniae); test: inhibition of K. pneumoniae IucA enzyme – biochemical, Tocris library, absorbance (AID 1345561); details: purified IucA enzyme assay, absorbance (OD) read-out; stronger effect = lower value;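 tested at 8 µM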;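 note: 100% = enzyme without compound and 0% = no enzyme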
[4] = viability loss with induced miR-34 in A549 – imaging, A549 dox-inducible miR-34, nuclei and caspase counts, primary screen (AID 1347080;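 active = compounds whose cell count with miR-34 switched on is under 0.7 times the count with it off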); details: A549 miR-34 inducible, Hoechst nuclei count, 48 h
[5] = chitosan synthesis blockers in C. neoformans – flow cytometry, Cibacron Brilliant Red staining (AID 1347148); details: Cryptococcus neoformans chitosan, stronger effect = lower value; at 10 µM unless noted;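 note: compound exposure lasted three days at 37 degrees C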
[6] = compounds altering circadian rhythm period length – cell-based, LOPAC library, luminescence reporter (AID 2774); details: circadian reporter cells, at 7 µM, actives lie on both sides;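 note: values are relative to mean of DMSO wells on each plate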
[7] = compounds altering viability of human ES cells (AID 493140); details: human embryonic stem cell survival screen; stronger effect = higher value;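 note: cells exposed to compounds for four days before counting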
[8] = tested on: Hepatitis C virus NS3 helicase; test: blockers of NS3h binding to ssDNA – biochemical, fluorescence polarization, LOPAC1280 library, primary screen (AID 687035; in the data active = inhibition above about 37%); details: Purified HCV NS3 helicase, Cy5-dT15 ssDNA binding fluorescence polarization; stronger effect = higher value; concentration not given here
[9] = compounds altering Cy5-DNA-NS3h complex signal – biochemical, LOPAC1280, artefact control for HCV NS3 helicase inhibitor project (AID 687037); details: Cy5-DNA-NS3h complex fluorescence interference counterscreen
[10] = blockers of cellular phospholipid synthesis – cell-based, LOPAC library, screen 4, primary screen (AID 1347384); details: animal cells, phospholipid biosynthesis inhibition screen; at 10 µM
[11] = P. berghei load reduction in hepatocytes – cell-based, HepG2, luciferase luminescence, HepG2 viability, primary screen (AID 624349; in the data active = parasite load remaining mostly below about 12%, no sharp cut-off; inactive = mostly above about 10%;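 note: 100% = mean of DMSO negative control wells on the same plate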); details: P. berghei liver stage in HepG2, luciferase luminescence, concentration not given here; parasite load remaining: stronger effect = lower value; viability: measured here: HepG2 viability without parasites
[12] = compounds altering HSF1 focus formation in cells – imaging, Selleck Cancer Library (AID 1347162; in the data active = plate-normalised HSF1 focus index below about 0.46); details: human cells, HSF1 nuclear foci imaging, at 10 µM; SSMD: measured here: HSF1 foci SSMD mean; cell count: measured here: cell number; plate-normalised HSF1 focus index: stronger effect = lower value
[13] = growth inhibition, single agent or in combination, cell-based, chromothripsis tumors, cisplatin or BGB combos (AID 1671449; in the data active = inhibition above about 80%;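 note: cells exposed for 96 hours; 0% = vehicle DMSO and 100% = killing by high DMSO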); details: LFS_MB_P medulloblastoma cells
[14] = growth inhibition, single agent and combos, cell-based, chromothripsis tumors, cisplatin or BGB combos (AID 1671450; in the data active = inhibition above about 80%;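 note: cells exposed to compound for four days; 0% = vehicle DMSO and 100% = cell killing by high DMSO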); details: HDN33 neuroblastoma cells, stronger effect = higher value
[15] = growth inhibition, single agents and combos, ICB984, cell-based, cisplatin or BGB combos, synergistic combos for chromothripsis tumors (AID 1671451); details: ICB984 medulloblastoma cells, drug combinations, stronger effect = higher value;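 note: cells exposed for 96 hours before readout; 0% = vehicle DMSO and 100% = killing by high DMSO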
[16] = growth inhibition, single agents and combos, HTB85, cell-based, BGB or cisplatin IC20 combos, synergistic combos for chromothripsis tumors (AID 1671453; in the data active = inhibition above about 80%;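 note: cells exposed for 96 hours before readout; 0% = vehicle DMSO and 100% = high DMSO killing control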); details: HTB85 osteosarcoma cells, drug combinations, stronger effect = higher value
[17] = stronger effect = lower value, cell number ratio, induced over uninduced
[18] = measured here: relative caspase fold change +Dox/-Dox
[19] = measured here: total cells with miR-34 induction, stronger effect = lower value
[20] = measured here: total cells without miR-34 induction

Cn1cc(C2=C(c3ccc(Cl)cc3Cl)C(=O)NC2=O)c2ccccc21
viability ([1]; at 0.0781 µM, OCI-C5x cells, with rucaparib 10 µM, 100% = cells with rucaparib alone): 110% (inactive)
viability ([1]; at 0.0781 µM, OCI-C5x cells, without rucaparib): 112% (inactive)
viability ([1]; at 0.0781 µM, OCI-P5x cells, with rucaparib 20 µM, 100% = cells with rucaparib alone): 106% (inactive)
viability ([1]; at 0.0781 µM, OCI-P5x cells, without rucaparib): 81.9% (active)
viability ([1]; at 0.313 µM, OCI-C5x cells, with rucaparib 10 µM, 100% = cells with rucaparib alone): 122% (inactive)
viability ([1]; at 0.313 µM, OCI-C5x cells, without rucaparib): 106% (inactive)
viability ([1]; at 0.313 µM, OCI-P5x cells, with rucaparib 20 µM, 100% = cells with rucaparib alone): 97.2% (active)
viability ([1]; at 0.313 µM, OCI-P5x cells, without rucaparib): 89.8% (active)
viability ([1]; at 1.25 µM, OCI-C5x cells, with rucaparib 10 µM, 100% = cells with rucaparib alone): 126% (inactive)
viability ([1]; at 1.25 µM, OCI-C5x cells, without rucaparib): 111% (inactive)
viability ([1]; at 1.25 µM, OCI-P5x cells, with rucaparib 20 µM, 100% = cells with rucaparib alone): 96.3% (active)
viability ([1]; at 1.25 µM, OCI-P5x cells, without rucaparib): 84.5% (active)
viability ([1]; at 5 µM, OCI-C5x cells, with rucaparib 10 µM, 100% = cells with rucaparib alone): 114% (inactive)
viability ([1]; at 5 µM, OCI-C5x cells, without rucaparib): 120% (inactive)
viability ([1]; at 5 µM, OCI-P5x cells, with rucaparib 20 µM, 100% = cells with rucaparib alone): 89.2% (active)
viability ([1]; at 5 µM, OCI-P5x cells, without rucaparib): 83.9% (active)
z-score [2]: 1.59 (inactive) and 0.305 (inactive)

O=C1CCc2c(ccc3ccccc23)O1
remaining activity [3]: 100% (inactive)
fold change [4, 17]: 0.939 (inactive) and 0.91 (inactive)
fold change [4, 18]: 0.854 and 0.797
cell count [4, 19]: 5380 and 8760
cell count [4, 20]: 5730 and 9620
fold fluorescence [5]: 3.79 [at 252.2 µM] (inactive)
z-score [2]: -0.32 (inactive)

CCCCCCCC/C=C\CCCCCCCC(=O)NCCc1ccc(O)c(O)c1
period change [6]: 0.16 h (inactive)
survival [7]: 98 (inactive)
inhibition [8]: -3% (inactive)
fluorescence ratio (interference) [9]: 1 (inactive)
remaining activity [3]: 113% (inactive)
fold change [4, 17]: 0.822 (inactive) and 1.01 (inactive) and 1 (inactive)
fold change [4, 18]: 1.55 and 1.58 and 0.782
cell count [4, 19]: 4510 and 5800 and 5520
cell count [4, 20]: 5490 and 5740 and 5510
outcome [10]: inactive
z-score [2]: -1.38 (inactive) and -0.82 (inactive)

Cn1cc(C(=O)OCC2CCN(CCNS(C)(=O)=O)CC2)c2ccccc21
period change [6]: 0.07 h (inactive)
inhibition [8]: -1% (inactive)
fluorescence ratio (interference) [9]: 1 (inactive)
remaining activity [3]: 123% (inactive)
fold change [4, 17]: 1.06 (inactive) and 0.932 (inactive)
fold change [4, 18]: 1.51 and 0.946
cell count [4, 19]: 9310 and 9140
cell count [4, 20]: 8780 and 9810
outcome [10]: inactive
z-score [2]: -0.825 (inactive) and -0.425 (inactive)

CN(C)c1ccc(/C=C2\C(=O)Nc3ccccc32)cc1
period change [6]: -0.18 h (inactive)
survival [7]: 85.4 (inactive)
inhibition [8]: -2% (inactive)
fluorescence ratio (interference) [9]: 0.9 (inactive)
remaining activity [3]: 109% (inactive)
fold change [4, 17]: 1.15 (inactive) and 1.05 (inactive) and 0.834 (inactive)
fold change [4, 18]: 1.24 and 1.39 and 0.903
cell count [4, 19]: 7000 and 1360 and 6590
cell count [4, 20]: 6070 and 1300 and 7900
fold fluorescence [5]: 5.59 [at 189.2 µM] (inactive)
outcome [10]: inactive
z-score [2]: 3.25 (active) and 0.195 (inactive)

COC(=O)c1c(C)[nH]c(C)c1C(=O)c1ccccc1Cc1ccccc1
period change [6]: 0.045 h (inactive)
inhibition [8]: -1% (inactive)
fluorescence ratio (interference) [9]: 1 (inactive)
remaining activity [3]: 110% (inactive)
fold change [4, 17]: 0.994 (inactive) and 1.2 (inactive) and 0.953 (inactive)
fold change [4, 18]: 0.778 and 0.775 and 0.777
cell count [4, 19]: 7970 and 5070 and 7630
cell count [4, 20]: 8020 and 4240 and 8010
fold fluorescence [5]: 5.89 [at 143.9 µM] (inactive)
outcome [10]: inactive
z-score [2]: -0.58 (inactive) and -0.485 (inactive)

COCc1nc2c([nH]1)c(=O)n(C)c(=O)n2CC(C)C
period change [6]: -0.19 h (inactive)
inhibition [8]: -4% (inactive)
fluorescence ratio (interference) [9]: 0.9 (inactive)
remaining activity [3]: 101% (inactive)
fold change [4, 17]: 1.1 (inactive) and 0.916 (inactive) and 0.973 (inactive)
fold change [4, 18]: 1 and 1.13 and 0.871
cell count [4, 19]: 11000 and 5700 and 9180
cell count [4, 20]: 10000 and 6220 and 9430
fold fluorescence [5]: 4.02 [at 187.8 µM] (inactive)
outcome [10]: inactive
z-score [2]: 0.515 (inactive) and -0.165 (inactive)

N.N.O=C(O)C1(C(=O)O)CCC1.[Pt]
parasite load remaining [11]: 105% (inactive) and 45.1% (inactive)
viability [11]: 75.3% and 97.1%
remaining activity [3]: 100% (inactive)
fold change [4, 17]: 0.91 (inactive) and 1.06 (inactive)
fold change [4, 18]: 1.49 and 3.05
cell count [4, 19]: 7500 and 6220
cell count [4, 20]: 8240 and 5890
SSMD [12]: 2.09
cell count [12]: 7840
plate-normalised HSF1 focus index [12]: 1.08 (inactive)
z-score [2]: -0.15 (inactive)
inhibition ([13]; at 0.5 µM, stronger effect = higher value): -25.8% (inactive) and -25% (inactive)
inhibition ([13]; measured here: combination with BGB IC20, at 0.005 µM): -21.9% and -15.8%
inhibition ([13]; measured here: combination with BGB IC40, at 0.005 µM): -33.4% and -11.2%
inhibition ([13]; measured here: combination with BGB IC40, at 0.05 µM): -8.87% and -31.1%
inhibition ([13]; measured here: combination with cisplatin, at 0.5 µM, stronger effect = higher value): -41.1% and -20.3%
inhibition ([13]; measured here: combination with cisplatin, at 5 µM, stronger effect = higher value): -26.5% and -12.9%
inhibition ([14]; BGB combo, at 5 µM): -9.54% and -0.176%
inhibition ([14]; at 0.5 µM): -16.9% (inactive) and -34.4% (inactive)
inhibition ([14]; cisplatin combo, at 5 µM): -4.51% and -16.2%
inhibition ([14]; measured here: with BGB IC20 combination, at 0.5 µM): -16.3% and -33.3%
inhibition ([14]; measured here: with cisplatin IC20 combination, at 0.5 µM): 7.01% and -41.5%
inhibition ([14]; single agent, at 5 µM): -8.33% and -8.24%
inhibition ([15]; BGB IC20 combo, at 0.005 µM): -23.8% and 9.43%
inhibition ([15]; BGB IC40 combo, at 0.005 µM): -28.7% and -26%
inhibition ([15]; BGB IC40 combo, at 0.05 µM): -33.8% and -31.4%
inhibition ([15]; at 0.5 µM): -17.7% (inactive) and -35.2% (inactive)
inhibition ([15]; cisplatin combo, at 0.05 µM): -33.8% and -36.1%
inhibition ([15]; cisplatin combo, at 0.5 µM): -26.5% and -43.2%
inhibition ([15]; cisplatin combo, at 5 µM): -41.9% and -11%
inhibition ([15]; measured here: 5 uM single agent, at 5 µM): -8.78% and -6.62%
inhibition ([16]; at 0.5 µM): -12.1% (inactive) and -29.4% (inactive)
inhibition ([16]; measured here: with BGB IC20, at 0.5 µM): -30.4% and -34.9%
inhibition ([16]; measured here: with BGB IC20, at 5 µM): 11.7% and -2.3%
inhibition ([16]; measured here: with cisplatin IC20, at 0.5 µM): 2.42% and -41.2%
inhibition ([16]; measured here: with cisplatin IC20, at 5 µM): 0.587% and 34.7%
inhibition ([16]; single agent, at 5 µM): -3.92% and 13.4%

CCCCCCCC/C=C\CCCCCCCC(N)=O
survival [7]: 102 (inactive)
remaining activity [3]: 107% (inactive)
fold change [4, 17]: 0.955 (inactive) and 0.909 (inactive) and 1 (inactive)
fold change [4, 18]: 1.2 and 0.885 and 0.621
cell count [4, 19]: 5390 and 5900 and 8530
cell count [4, 20]: 5650 and 6490 and 8490
fold fluorescence [5]: 4.91 (inactive)
z-score [2]: -0.84 (inactive)

CC(N)=NCc1cccc(CN)c1
period change [6]: -0.015 h (inactive)
remaining activity [3]: 107% (inactive)
fold change [4, 17]: 1.05 (inactive) and 0.837 (inactive)
fold change [4, 18]: 1.01 and 0.692
cell count [4, 19]: 6210 and 7850
cell count [4, 20]: 5900 and 9380
fold fluorescence [5]: 3.53 [at 282.1 µM] (inactive)
z-score [2]: 0 (inactive)

CCSC(=N)N
period change [6]: 0.115 h (inactive)
inhibition [8]: -2% (inactive)
fluorescence ratio (interference) [9]: 1 (inactive)
remaining activity [3]: 116% (inactive)
fold change [4, 17]: 1.03 (inactive) and 0.939 (inactive) and 0.949 (inactive)
fold change [4, 18]: 0.74 and 0.98 and 1.59
cell count [4, 19]: 10300 and 5940 and 9910
cell count [4, 20]: 10000 and 6330 and 10400
outcome [10]: inactive
z-score [2]: 0.125 (inactive) and 0.13 (inactive)
